Hits are enriched below; roughly 1.4% of the tested compounds scored in any of these assays.
HTT aggregate: inhibitors of mutant huntingtin aggregate formation in PC12 cells; PC12 HttQ103-GFP aggregates, Acumen cytometry, 40 h; 220,000 tested, 1.1% active; Potency, µM (highest dose often 46.1 µM), inactives show at the top dose activity change, negative = inhibition, most hits filed as inhibitors; AID 1688; also: % is scaled to controls: 0 for no effect and ±100 for the full control effect; nearly all actives have a fitted effect of over 60% in size
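Using laser scanning cytometry, GFP-positive aggregates were counted after lysis of PC12 cells induced with 100 nM tebufenozide to express HTT exon 1 Q103–GFP. Compounds were tested in titration.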
HTT cytoprotect: protects HTT-Q103 PC12 cells, measured by ATP; 230,000 tested, 0.14% active; Potency, µM (highest dose often 56.4 µM), for the others: cytoprotection (ATP increase), most hits filed as activators; PC12 HTT-Q103 induced, cytoprotection, ATP luminescence, 40 h; also: % of control where 0% means no effect; nearly all actives have a fitted effect of over 45% in size
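ATP quantification (ATPlite) reports survival of PC12 cells in which tebufenozide, 100 nM final, switches on Htt exon 1 with 103 glutamines linked to GFP; compounds are titrated.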
ERK EGF block: blocks ERK signaling stimulated by EGF; HEK293-V1b, EGF-stimulated phospho-ERK AlphaScreen; Potency, µM (series often up to 11.5 µM), without a hit: at the top dose activity change, negative = inhibition, usual class: inhibitors; 130,000 tested, 0.41% active;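 also: plate controls were stimulated vehicle wells for no effect and unstimulated vehicle basal for full effect; nearly all actives have a fitted effect of over 55% in size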
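Compounds are titrated over HEK293-V1b cells kept overnight in 1% FBS. After 30 min at 37C, EGF (25 nM final) triggers ERK phosphorylation for 5 min, measured by AlphaScreen in lysates.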
* hit, by the source's call; ? = inconclusive; . = no result shown; [ ] = another dose, or the depositor's remark. Calls follow the shape of the dose curve; as a rule, active = well fitted curve in the direction sought with a large enough effect; inconclusive = small, poorly fitted or top-dose-only effect, or another doubt; inactive = no such curve, though single readings can be large; an effect the other way counts as inactive or inconclusive. Potency is read from the fitted curve at half-maximal effect.

SMILES	HTT aggregate	HTT cytoprotect	ERK EGF block
O[C@@H]1[C@@H](OCc2ccccc2)OC[C@H](O)[C@@H]1O	.	22%[10 µM]	.
O=C(N/N=C\c1ccc2c(c1)CCC2)c1ccccc1O	.	-5%[10 µM]	.
Cn1c(=O)c2c(nc(NCc3ccco3)n2C)n(C)c1=O	-8%	6%	.
CC1(C)CC(=O)C2=C(C1)N(Cc1ccco1)C(=O)C2(NC(=O)C1CCCCC1)C(F)(F)F (configuration not stated)	5.6µM*	-4%	.
CCCCCCCCCCCCCC[N+](C)(C)C	16µM*	-107%	.
COc1ccc(O[C@H]2C=C[C@@H](c3ccccc3)O[C@H]2COC(=O)NCc2cccc3ccccc23)cc1	.	-43%[10 µM]	.
O=C(CSc1c2c(nc3ccc(Cl)cc13)CCCC2)N1CCN(C(=O)c2ccco2)CC1	.	20µM*	.
Cc1cc(=O)[nH]c2cc3oc4ccccc4c3cc12	.	-9%[10 µM]	.
CCOC(=O)CSc1nc(Nc2ccc3c(c2)OCO3)c2ccccc2n1	3%	-6%	.
COn1c(C)c(C(C)=O)c2c3nonc3ccc21	35µM*	6%	.
CC1=NN(c2ccc(C(=O)OC(C)C)cc2)C(=O)/C1=C\C=C\c1ccco1	12%	-24%[10 µM]	16%
CCN(CC)c1ccc(C(=O)N/N=C/c2ccccc2OC(F)F)cc1	10µM*	17%[10 µM]	10%
COc1ccc(CCNc2cc(N3CCN(C(=O)c4ccccc4F)CC3)ccc2[N+](=O)[O-])cc1OC	4µM*	-43%	.
O=C1Oc2ccccc2C(=O)C1C(CC(O)c1ccc(-c2ccc(Br)cc2)cc1)c1ccccc1 (configuration not stated)	-2%	-15%	.
CCCCNC(=O)c1cc2c(-c3ccc(Cl)cc3)nn(C)c2s1	-11%	-17%	.
COC(=O)CCC(C)C1CCC2C3CC[C@H]4CC(O)CC[C@@]4(C)C3CC(O)[C@]12C (some centres not stated)	.	.	21%
COc1ccccc1CNC(=O)c1cccc(-c2ccccc2OC)n1	.	-67%	.
COc1cccc(/C=N/NC(=S)Nc2cccnc2)c1	12%	-8%	-16%
C=C1C(=O)[C@@]23[C@H](O)C[C@@H]4C(C)(C)CC[C@H](O)[C@]4(C)[C@@H]2C[C@H](O)[C@@H]1[C@H]3O	3.2µM*	.	-19%
O=C1OC2(c3ccc(O)cc3Oc3cc(O)ccc32)c2c1c(-c1ccccc1)c(-c1ccccc1)c(-c1ccccc1)c2-c1ccccc1	.	-12%[10 µM]	.
COc1ccc(CNc2ncnc3ccc(-c4ccc(C(=O)N(C)C)cc4)cc23)c(OC)c1	.	-82%	.
COc1cccc(C(=O)CC2c3c(c(Br)c4c(c3OC)OCO4)CCN2C)c1 (configuration not stated)	.	-34%	-2%
C[C@H]1Cc2c(COc3ccccc3)nc3c(c2CO1)CN(C(=O)C1CCCCC1)CC3	.	-16%[10 µM]	.
COCCCNC(=O)c1cc2cc(Br)ccc2oc1=O	.	.	6%
Cc1cc(N2CCN(c3nc4ccccc4s3)CC2)n2ncnc2n1	11µM*	-19%	.
SMILES	HTT aggregate	HTT cytoprotect	ERK EGF block
CN(C)S(=O)(=O)c1cccc(-c2csc(N/N=C/c3ccco3)n2)c1	2%[9.22 µM]	-6%[10 µM]	22µM*
O=S(=O)(c1ccc(Cl)s1)N1CCN(C/C=C/c2ccccc2)CC1	35µM*	-5%[10 µM]	.
CC(C)CC(=O)/C=C/n1c(=S)oc2ccccc21	?	-34%[10 µM]	0%
COc1cc([N+](=O)[O-])cc(/C=N/NC(=O)C(C)Nc2cccc3ccccc23)c1O (configuration not stated)	13µM*	22%[10 µM]	-4%
CCc1cccc(C)c1NC(=S)NCCc1c(C)[nH]c2ccc(C)cc12	?	.	-5%
CCOc1cccc(-c2nnc3sc(C4CCCCC4)nn23)c1	?	-7%	.
N#Cc1cccc(NC(=O)CSc2ccc3c4c(cccc24)C(=O)c2ccccc2-3)c1	7.9µM*	-29%	.
Cc1cc(C(=O)CSc2nc3ccccc3c(=O)n2C)c(C)n1Cc1ccc2c(c1)OCO2	1µM*	-86%	.
CC(=O)Nc1sc(N/N=C\c2ccc(O)cc2)nc1-c1cccs1	44%[9.22 µM]	8%[10 µM]	4%[57.5 µM]
COc1ccc(OC)c(S(=O)(=O)Nc2ccc(Oc3ccccc3)cc2)c1	-1%	-31%	.
Cc1ccc(NC2=C/C(=N/S(=O)(=O)c3cccs3)c3ccccc3C2=O)cc1	3.5µM*	.	?
Cc1cc(O)c(/C=N/OCc2ccc(Cl)cc2Cl)c(=O)o1	-19%	.	1%
N[C@@H](Cc1cc(-c2ccc(Cl)cc2Cl)cc(CP(=O)(O)O)c1O)C(=O)O	.	8%	11%
COC(=O)c1ccccc1NC1=C/C(=N\S(=O)(=O)c2cccs2)c2ccccc2C1=O	?	-89%	.
CCOc1ccc(Nc2ncnc3ccc([N+](=O)[O-])cc23)cc1	7.9µM*	9%[10 µM]	-7%
COc1cc(C(O)c2nc3ccccc3s2)cc(OC)c1OC (configuration not stated)	8%[9.22 µM]	6%[10 µM]	-10%[57.5 µM]
Cc1cc(NC(=O)c2ccc(Cn3nc(C)c(Br)c3C)o2)no1	-4%	-18%	.
C[C@H]1OC(=O)CC[C@@H]2[C@]1(C)CCC1[C@@]2(C)CC[C@@]2(C)C3CC(C)(C)CC[C@]3(CO)CC[C@]12C (some centres not stated)	.	?	-5%
NCCC[C@H](N)CC(=O)N[C@H]1CNC(=O)[C@@H]([C@@H]2C[C@H](O)N=C(N)N2)NC(=O)/C(=C/NC(N)=O)NC(=O)[C@@H](CO)NC(=O)[C@@H](CO)NC1=O	.	-42%[17.1 µM]	-9%[25.7 µM]
CCC(C)Oc1cc(-c2ccnc(Nc3cccc(Cl)c3)n2)ccn1 (configuration not stated)	-18%[9.22 µM]	25%[10 µM]	5%[57.5 µM]
N#Cc1ccc(C23CC4(C2)[C@H](CN(Cc2cccnc2)[C@@H]4c2ccccc2)C3c2ccc(C(F)(F)F)cc2)cc1 (some centres not stated)	.	-56%	0%
CCOc1ccc(N(CC(=O)Nc2cccc(OC)c2)S(=O)(=O)c2c(C)noc2C)cc1	-29%	-8%[10 µM]	.
O=C(CNC(=O)C(c1ccccc1)c1ccccc1)N/N=C/c1ccc(O)cc1O	-27%[9.22 µM]	-20%[10 µM]	-4%[57.5 µM]
CC(C)Oc1ccccc1/C=N/NC(=O)c1ccc(F)cc1	-4%	2%[10 µM]	1%
COc1cc(NC(=S)NC2CC2)c(OC)cc1Cl	20µM*	-5%[10 µM]	1%
SMILES	HTT aggregate	HTT cytoprotect	ERK EGF block
c1ccc2c3c([nH]c2c1)[C@@H]1[C@H]2CC[C@H]([C@H]4CCCN[C@H]42)N1CC3	.	-4%[40.3 µM]	11%[25.7 µM]
Cc1ccc(S(=O)(=O)/N=C2/C=C(Sc3ncn[nH]3)C(=O)c3ccccc32)cc1	3.2µM*	-81%[10 µM]	?
CC(Nc1cccc2ccccc12)C(=O)N/N=C/c1ccc([N+](=O)[O-])cc1 (configuration not stated)	?	-21%[10 µM]	-4%
Cc1ccc2c(c1)N(CC(=O)NCCN1CCOCC1)C(=O)CO2	.	-7%	.
N#CC1=C(SCC(=O)Nc2cccc3cccnc23)NC(=O)C(C#N)C12CCCCC2 (configuration not stated)	-33%	-28%[0.074 µM]	.
O=C(Nc1cccc2ncccc12)c1ccc(F)cc1	-12%	23%[10 µM]	-2%
O=C(Nc1ccc(Oc2cccnc2)cc1)c1ccccc1Cl	11µM*	.	.

Screening results from PubChem BioAssay.
